# In PubChem BioAssay (NCI):
# The panel holds about 83,000 compounds, 20% with a hit somewhere; the sample as a whole holds those more often.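 Plates (96-well) were seeded with cells, treated with compound at one concentration, and incubated for 48 hours before percent growth was determined.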 Values without a mark were called inactive. Calls of active or inactive are those of the source. How the source made its calls: active means growth percent below 10; inactive means the rest.
# Tested on: HL-60(TB) leukemia
# Assay: NCI-60 one-dose screen, 48 h (100 = growth as untreated, 0 = no growth, -100 = all killed)
# Conditions: 10 µM unless noted
row,Compound,growth
1,COc1cc2c(cc1-c1c(C)noc1C)ncc1nc(C3CCC(F)(F)CC3)n([C@@H](C)COC(F)F)c12,18%
2,COc1cc(/C=N\Nc2ccccc2)ccc1OC(=O)c1ccccc1,-10.8% (active)
3,CCN(CC)CCN1C(=O)c2c(c(C)c3c(oc4cc(O)ccc43)c2C)C1=O,-50.6% (active)
4,COc1ccc(C(=O)/C=C/c2cccc([N+](=O)[O-])c2)c(OC)c1,-10.4% (active)
5,CC(C)C(=O)Nc1ccc(-c2nc(-c3cccc(OCCN4CCOCC4)c3)c(-c3ccnc(Br)c3)[nH]2)cc1,-28.5% (active)
